Test results reported in PubChem BioAssay AID620 (Sanford-Burnham Center for Chemical Genomics, 2007).
The whole screen tested about 87,000 compounds, of which about 360 (0.41%) were called active. The full list was thinned out, with actives kept by preference. Values without a mark were called inactive. No stated cut-off is given here; in the data, active means cytotoxicity above about 50%; inactive means the rest.

experiment: cytotoxicity in HT1080 fibrosarcoma cells, cell-based, fluorescence readout (AID 620); details: HT1080 viability, at 10 µM, active compounds read high;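 further: cells exposed to compound overnight then 4 h with Alamar Blue; 0% = vehicle DMSO and 100% = killing control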

| Compound | cytotoxicity |
| --- | --- |
| c1ccc(-c2nnc(-c3ccccn3)nc2NC2CCCCC2)cc1 | 50.7% (active) |
| CCn1ncc(C2=NOC(C(=O)NCc3ccc(OC)cc3)C2)c1C (configuration not stated) | 2% |
| Cc1ccccc1NS(=O)(=O)c1ccc(NC(=O)c2ccco2)cc1 | 2.4% |
| CCCC1(C)SC(NC(C)=O)=NN1C(C)=O (configuration not stated) | -1.8% |
| N#Cc1c(-c2ccc(Cl)cc2)ccn2nc(C3CCCCC3)nc12 | -4% |
| Cc1ccc2[nH]c(=O)c(-c3nc4ccccn4c3NCc3ccco3)cc2c1 | -4.4% |
| O=C(c1ccc(F)cc1)C(CN1CCOCC1)c1ccccc1 (configuration not stated) | 61% (active) |
| COCCNC(=O)COC(=O)/C=C/c1c(C)nn(Cc2ccc(Cl)cc2Cl)c1Cl | 5.2% |
| COc1ccc(CCNc2c(C)c(C)nc3ncnn23)cc1 | 17.9% |
| Cn1c(=O)c2c(nc(SCCCC#N)n2Cc2c(F)cccc2Cl)n(C)c1=O | 1.4% |
| CC(C)(C)C(=O)Nc1sc2c(c1C#N)CCCCC2 | 5.8% |
| CCOC(=O)/C(=C\c1cccnc1)C(=O)c1cc(C(C)=O)c(Nc2ccccc2)s1 | 75.6% (active) |
| Cn1c(=O)c2c(nc(CN3CCN(c4ccccc4)CC3)n2CCN2CCOCC2)n(C)c1=O | 8.9% |
| CCOc1ccccc1NC(=O)CSc1nnnn1-c1ccccc1 | 7.2% |
| Cc1cc(C)cc(C(=O)N2CC(C)OC(C)C2)c1 (configuration not stated) | -14.9% |
| O=C1C(=O)c2ccc(-c3ccccc3)cc2-c2ccccc21 | 47.5% |
| COc1ccc(CCN(C)C(=O)N2CCOCC2)cc1OC | -5.8% |
| O=C(O)C1CC=CCC1C(=O)N1CCc2ccccc21 (configuration not stated) | -3.6% |
| CCc1ccc(OC)c(S(=O)(=O)Nc2ccccc2C)c1 | 3.8% |
| COc1nc(NCc2ccco2)nc(N2CCC(C)CC2)n1 | -3.4% |
| CCC(=O)N1CCN(c2ccc(NC(=O)c3cc4ccccc4o3)cc2Cl)CC1 | 96.3% (active) |
| CCN1/C(=C/c2ccc3ccccc3[n+]2CC)C=Cc2ccccc21 | 54.3% (active) |
| CN(C)c1ncc(C2=C(Cl)C(=O)C(N3CCCC3)=C(Cl)C2=O)s1 | 16.7% |
| CO/N=C/C(=N\Nc1ccc(OC)cc1)C(=O)c1ccc(OC)cc1 | 11.7% |
| CC1=C(C)/C(=N\OS(=O)(=O)c2ccccc2)C=CC1=O | 70.2% (active) |
| CCc1ccccc1NC(=O)CN1C(=O)C2CCCN2c2ncc(Cl)cc21 (configuration not stated) | -1.2% |
| CCOC(=O)CSC1=C(C#N)C(c2ccccc2OC)CC(=O)N1 (configuration not stated) | -1% |
